# In PubChem BioAssay AID1159580 (chemical genetic matrix, 2015):
# “And” between values parts separate entries of the source, which are not always exact repeats. Equal values may be shown once. The campaign covered roughly 5,500 compounds. About 2,000 (36%) were called active. About 18% were inconclusive and are not listed. Cut-off read from the data, not from the text of the source: active = normalized growth mostly below about 0.91 (no sharp cut-off); inconclusive = no clear call, values can overlap the other calls; inactive = mostly above about 0.92. The list shows a part of the results.
# Assay: chemical genetic growth profiling, strain panel (AID 1159580);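 note: tested at 20 µM; growth read once vehicle control cultures reached saturation at 30 °C; 1 = growth at the plate median or of vehicle wells; lower values mean less growth of the strain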
# Details: S. cerevisiae deletion strains, growth OD
compound,measurement,setting,value
COc1ccc2c(c1)OCc1c-2oc2cc(OC)ccc12,normalized growth,"locus YAL021C, strain ccr4, stronger effect = lower value",0.901 (active)
same,normalized growth,"locus YAL026C, strain drs2, stronger effect = lower value",0.764 (active)
same,normalized growth,"locus YAL030W, strain snc1, stronger effect = lower value",0.919 (active)
same,normalized growth,"locus YBL061C, strain skt5, stronger effect = lower value",0.864 (active)
same,normalized growth,"locus YBR009C, strain hhf1, stronger effect = lower value",0.737 (active)
same,normalized growth,"locus YBR021W, strain FUR4, stronger effect = lower value",0.946 (inactive)
same,normalized growth,"locus YBR023C, strain chs3, stronger effect = lower value",0.862 (active)
same,normalized growth,"locus YBR171W, strain sec66, stronger effect = lower value",0.973 (inactive)
same,normalized growth,"locus YBR229C, strain ROT2, stronger effect = lower value",0.997 (inactive)
same,normalized growth,"locus YBR231C, strain swc5, stronger effect = lower value",0.909 (active)
same,normalized growth,"locus YBR279W, strain paf1, stronger effect = lower value",0.894 (active)
same,normalized growth,"locus YCL011C, strain gbp2, stronger effect = lower value",0.792 (active)
same,normalized growth,"locus YCL016C, strain dcc1, stronger effect = lower value",0.858 (active)
same,normalized growth,"locus YCL029C, strain bik1, stronger effect = lower value",1 (inactive)
same,normalized growth,"locus YCL069W, strain vba3, stronger effect = lower value",0.945 (inactive)
same,normalized growth,"locus YCR088W, strain abp1, stronger effect = lower value",0.945 (inactive)
same,normalized growth,"locus YDL005C, strain med2, stronger effect = lower value",1.02 (inactive)
same,normalized growth,"locus YDL035C, strain GPR1, stronger effect = lower value",0.955 (inactive)
same,normalized growth,"locus YDL040C, strain nat1, stronger effect = lower value",0.988 (inactive)
same,normalized growth,"locus YDL101C, strain DUN1, stronger effect = lower value",0.915 (inactive)
same,normalized growth,"locus YDL134C, strain PPH21, stronger effect = lower value",0.908 (inactive)
same,normalized growth,"locus YDL185W, strain tfp1, stronger effect = lower value",1.05 (inactive)
same,normalized growth,"locus YDL192W, strain arf1, stronger effect = lower value",1.01 (inactive)
same,normalized growth,"locus YDR001C, strain nth1, stronger effect = lower value",0.989 (inactive)
same,normalized growth,"locus YDR069C, strain doa4, stronger effect = lower value",0.959 (inactive)
same,normalized growth,"locus YDR101C, strain arx1, stronger effect = lower value",0.997 (inactive)
same,normalized growth,"locus YDR137W, strain rgp1, stronger effect = lower value",0.415 (active)
same,normalized growth,"locus YDR150W, strain NUM1, stronger effect = lower value",0.991 (inactive)
same,normalized growth,"locus YDR159W, strain sac3, stronger effect = lower value",0.724 (active)
same,normalized growth,"locus YDR162C, strain NBP2, stronger effect = lower value",0.872 (inactive)
same,normalized growth,"locus YDR195W, strain ref2",1.08 (inactive)
same,normalized growth,"locus YDR297W, strain sur2, stronger effect = lower value",0.894 (active)
same,normalized growth,"locus YDR318W, strain mcm21, stronger effect = lower value",0.988 (inactive)
same,normalized growth,"locus YDR334W, strain swr1, stronger effect = lower value",1.01 (inactive)
same,normalized growth,"locus YDR335W, strain msn5, stronger effect = lower value",0.857 (active)
same,normalized growth,"locus YDR388W, stronger effect = lower value",1 (inactive)
same,normalized growth,"locus YDR392W, strain spt3, stronger effect = lower value",0.162 (active)
same,normalized growth,"locus YDR502C, strain sam2, stronger effect = lower value",0.985 (inactive)
same,normalized growth,"locus YEL003W, strain gim4, stronger effect = lower value",0.806 (active)
same,normalized growth,"locus YEL037C, strain rad23, stronger effect = lower value",0.986 (inactive)
same,normalized growth,"locus YEL061C, strain CIN8 (second series), stronger effect = lower value",0.777 (active)
same,normalized growth,"locus YEL061C, strain CIN8, stronger effect = lower value",0.666 (active)
same,normalized growth,"locus YER015W, strain faa2, stronger effect = lower value",0.9 (active)
same,normalized growth,"locus YER016W, strain bim1, stronger effect = lower value",0.87 (active)
same,normalized growth,"locus YER110C, stronger effect = lower value",0.995 (inactive)
same,normalized growth,"locus YER111C, strain swi4, stronger effect = lower value",0.84 (active)
same,normalized growth,"locus YER155C, strain BEM2 (second series), stronger effect = lower value",0.505 (active)
same,normalized growth,"locus YER155C, strain BEM2, stronger effect = lower value",0.941 (inactive)
same,normalized growth,"locus YFR010W, strain ubp6, stronger effect = lower value",0.942 (inactive)
same,normalized growth,"locus YGL078C, strain dbp3, stronger effect = lower value",1.03 (inactive)
same,normalized growth,"locus YGL086W, strain mad1, stronger effect = lower value",0.947 (inactive)
same,normalized growth,"locus YGL167C, strain pmr1, stronger effect = lower value",0.977 (inactive)
same,normalized growth,"locus YGL173C, strain kem1, stronger effect = lower value",0.851 (active)
same,normalized growth,"locus YGL227W, strain vid30, stronger effect = lower value",0.935 (inactive)
same,normalized growth,"locus YGL240W, strain doc1, stronger effect = lower value",0.756 (active)
same,normalized growth,"locus YGL248W, strain PDE1, stronger effect = lower value",0.84 (active)
same,normalized growth,"locus YGL253W, strain hxk2, stronger effect = lower value",0.866 (active)
same,normalized growth,"locus YGR078C, strain PAC10, stronger effect = lower value",0.943 (inactive)
same,normalized growth,"locus YGR135W, strain pre9, stronger effect = lower value",1.01 (inactive)
same,normalized growth,"locus YGR252W, strain gcn5, stronger effect = lower value",0.967 (inactive)
same,normalized growth,"locus YHR013C, strain ard1, stronger effect = lower value",0.975 (inactive)
same,normalized growth,"locus YHR027C, strain rpn1, stronger effect = lower value",0.916 (active)
same,normalized growth,"locus YHR030C, strain SLT2, stronger effect = lower value",0.966 (inactive)
same,normalized growth,"locus YHR079C, strain IRE1 (second series), stronger effect = lower value",1 (inactive)
same,normalized growth,"locus YHR079C, strain IRE1, stronger effect = lower value",0.951 (inactive)
same,normalized growth,"locus YHR094C, strain hxt1, stronger effect = lower value",1.02 (inactive)
same,normalized growth,"locus YHR129C, strain ARP1, stronger effect = lower value",0.779 (active)
same,normalized growth,"locus YHR142W, strain chs7, stronger effect = lower value",0.659 (active)
same,normalized growth,"locus YHR200W, strain rpn10, stronger effect = lower value",1.01 (inactive)
same,normalized growth,"locus YIL066C, strain RNR3, stronger effect = lower value",0.745 (active)
same,normalized growth,"locus YIL073C, strain SPO22, stronger effect = lower value",1.18 (inactive)
same,normalized growth,"locus YIL125W, strain kgd1, stronger effect = lower value",0.996 (inactive)
same,normalized growth,"locus YIR030C, strain dcg1, stronger effect = lower value",1 (inactive)
same,normalized growth,"locus YJL092W, strain hpr5, stronger effect = lower value",0.943 (inactive)
same,normalized growth,"locus YJL095W, strain BCK1 (second series), stronger effect = lower value",0.761 (active)
same,normalized growth,"locus YJL095W, strain BCK1, stronger effect = lower value",0.542 (active) and 0.952 (inactive)
same,normalized growth,"locus YJL115W, strain asf1, stronger effect = lower value",0.995 (inactive)
same,normalized growth,"locus YJL129C, strain trk1, stronger effect = lower value",0.839 (active)
same,normalized growth,"locus YJL134W, strain LCB3, stronger effect = lower value",1.01 (inactive)
same,normalized growth,"locus YJL154C, strain vps35, stronger effect = lower value",1 (inactive)
same,normalized growth,"locus YJL164C, strain tpk1, stronger effect = lower value",0.79 (active)
same,normalized growth,"locus YJL166W, strain qcr8, stronger effect = lower value",0.779 (active)
same,normalized growth,"locus YJL168C, strain set2, stronger effect = lower value",1.01 (inactive)
same,normalized growth,"locus YJR043C, strain POL32, stronger effect = lower value",0.953 (inactive)
same,normalized growth,"locus YJR066W, strain TOR1, stronger effect = lower value",0.876 (inactive)
